# Data as given in PubChem BioAssay (NCI).
# The panel holds about 83,000 compounds, 20% with a hit somewhere; the sample as a whole holds those more often.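 Method: cells in 96-well plates; compound added at one concentration; 48 h incubation; percent growth measured; values under 10 scored active.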 Unmarked numbers belong to inactive results. Activity calls are given as the source filed them.
# Test system: U251 CNS
# Assay: NCI-60 one-dose screen, 48 h (100 = growth as untreated, 0 = no growth, -100 = all killed)
# Conditions: 10 µM unless noted
# Experimental: Growth inhibition of the U251 human tumor cell line is measured as a screen for anti-cancer activity. Cells are grown in 96 well plates and exposed to the test compound for 48 hours. Compounds are tested at a single concentration, which is 10^-5 M for most compounds. The reported endpoint is percent growth (GI% or GIPRCNT), where numbers from 0 - 100% represent growth inhibition, and numbers from -100% - 0 represent cell death. For example, a value of 40 represents 60% growth inhibition. A value of 0 means no net growth occurred over the course of the experiment. A value of -40 indicates 40% of cells at the beginning of the experiment died by the end of the experiment. A value of -100 means all cells are dead at the end of the experiment.
# NCI-60 Human Tumor Cell Lines Screen was performed using the standard one-dose NCI protocol, which is described in more detail at https://dtp.cancer.gov/discovery_development/nci-60/default.htm.
# Compounds with GIPRCNT values below 10 were considered active. Activity score was based on GIPRCNT using the following formula: […]
# Score is 0 for GIPRCNT values of 100 or above, 50 for GIPRCNT values of 0, and 100 for GIPRCNT values of -100.
row,Structure (SMILES),growth
1,Nc1cc(N)c(S(=O)(=O)O)cc1N=Nc1cc([N+](=O)[O-])ccc1O,100%
2,COc1ccc2c(c1)OC13Oc4cc(OC)ccc4C=C1CCCCC3=C2,89.7%
3,COC(=O)[C@]1(C)CCC[C@]2(C)[C@H]3C[C@H]4C(C(C)C)=C[C@]3(CC[C@H]21)[C@@H]1C(=O)N(CCC#N)C(=O)[C@@H]14,87.8%
4,CC(=O)[C@@H]1CC[C@]2(C(=O)O)CC[C@]3(C)[C@H](CC[C@@H]4[C@@]5(C)Cc6c([nH]c7ccccc67)C(C)(C)[C@@H]5CC[C@]43C)[C@@H]12,45%
5,O=C1NC(SCc2ccc(F)cc2)=N/C1=C/c1cccc(OCc2ccc(Cl)cc2)c1,-41.2% (active)
6,c1ccc2c3c([nH]c2c1)C(c1ccc(C2NCCc4c2[nH]c2ccccc42)cc1)NCC3 (stereo not given),-92.6% (active)
7,N#Cc1ccc(N2Cc3cc(Cl)ccc3OC3=C2C(=O)N(Cc2ccccc2)C3=O)cc1,-31.7% (active)
8,COCCc1n(Cc2ccc3ccccc3c2)c2ccccc2[n+]1Cc1ccc2ccccc2c1,-89.8% (active)
9,COc1ccc(-n2cc(-c3ccc(Cl)c(Cl)c3)[nH]c2=O)cc1OC,91.7%
10,C1=CC2=CC=C3C=CC=C4C(c5nc6c7ccccc7c7ccccc7c6[nH]5)=CC(=C1)C2C34 (stereo not given),104%
11,Cc1cc(NC(=O)CNc2nc(Oc3ccc(F)cc3)nc(-c3ccc(F)cc3)n2)ccc1Cl,98.4%
12,c1ccc(-c2cn3ccnc3c(-c3ccc4c(c3)ncn4C3CCCCC3)n2)cc1,95.6%
13,O=c1cc(/C=N\Nc2nc(-c3ccc(Cl)cc3Cl)cs2)c2cc(Cl)ccc2o1,101%
14,Cc1ccn2c3c(c(C(=O)O)c2c1)C(=O)c1ccccc1C3=O,74.9%
15,Cc1cc(C)nc(NS(=O)(=O)c2ccc(Nc3ccc4c5c(n(CCCN(C)C)c(=O)c4c3)-c3ccccc3C5=O)cc2)n1,75.3%
16,CCCCCCCc1n(Cc2ccc3ccccc3c2)c2ccccc2[n+]1Cc1ccc2ccccc2c1,-79.8% (active)
17,COc1ccc(C2N(c3cc(OC)c(OC)c(OC)c3)C(=O)C2(F)F)cc1F (stereo not given),41.6%
18,COc1ccc(-c2cc(-c3nnc(SCC(=O)Nc4ccc(/C(C)=N\O)cc4)n3-c3ccccc3)c3cc(OC)ccc3n2)cc1,78.1%
19,O=C(Nc1cc(Nc2ncccc2-c2ncnc3nc[nH]c23)ccc1F)c1cc(C(F)(F)F)cc(C(F)(F)F)c1,-12.1% (active)
20,O=c1c2ccccc2n(CC(O)CN2CCCC2)c2c(Br)cccc12 (stereo not given),98.8%

row,Structure (SMILES),growth
1,COc1cc(/C=C/CO)cc(OC)c1O[C@@H]1O[C@H](CO)[C@@H](O)[C@H](O)[C@H]1O,96.1%
2,C[C@]12CC[C@@H]3c4ccc(O)cc4CC[C@H]3[C@@H]1C[C@H](O)C2,63.3%
3,COc1ccc(Sc2[nH]c(C(C)=O)c3ccccc23)cc1,76%
4,N#Cc1c(-c2ccc(Cl)cc2)cc(-c2cc3ccccc3o2)nc1SCC(=O)c1ccc(Cl)cc1,93.8%
5,Cc1cnc(SCc2ccc(Cl)cc2)[nH]c1=S,96.3%
6,COC1=CC=CC2(OC)C3(O)CCCc4cccc(c43)N3C(=O)COC132 (stereo not given),97.3%
7,O=C(Nc1ccc(N=Cc2ccccc2O)cc1)NC1C=c2ccccc2=CC1 (stereo not given),93.2%
8,CC[C@]12C=CCN3CC[C@@]4(c5ccc(OC)cc5N(C)[C@H]4[C@@](O)(C(=O)OC)[C@@H]1OC(=O)CCC(=O)O[C@H]1CC[C@H]4[C@@H]5CC[C@H]6CC(=O)CC[C@]6(C)[C@H]5CC[C@]14C)[C@@H]32,18.1%
9,C=C(C)[C@@H]1CC[C@]2(C(=O)O)CC[C@]3(C)[C@H](CC[C@@H]4[C@@]5(C)C[C@@H](CC#Cc6ccc(Cl)cc6)C(=O)C(C)(C)[C@@H]5CC[C@]43C)[C@@H]12,28.1%
10,CCOC(=O)C1=C(C)n2nc(CC#N)c(C#N)c2NC1c1ccc(Cl)cc1 (stereo not given),107%
11,Nc1ccccc1NS(=O)(=O)c1ccc(Cl)cc1,101%
12,COc1ccc(-n2cc(COc3ccc4c5ccnc(C)c5n(CC(C)C)c4c3)nn2)cc1,69.9%
13,CC1CCCN(CCCCCOc2ccc3oc4ccc(Cl)cc4c(=O)c3c2)C1 (stereo not given),68.2%
14,CN(C)CSc1nc2ccccc2s1,103%
15,Nc1c(C(=O)Nc2ccccn2)sc2nc3c(cc12)CCCCC3,23.2%
16,CC(C)C1=C[C@@]23CC[C@H]4[C@](C)(COCCC#N)CCC[C@]4(C)[C@H]2C[C@@H]1[C@@H]1[C@H]3[C@@H](OCCC#N)CC[C@@H]1OCCC#N,29.1%
17,CCCS(=O)(=O)Nc1ccc(F)c(C(=O)c2c[nH]c3ncc(-c4ccc(OCCCC5CCCCN5)nc4)cc23)c1F (stereo not given),61.2%
18,O=C1NN(c2ccccc2)C(c2ccc3c(c2)OCO3)N2CCC[C@@H]12 (stereo not given in full),95.1%
19,COc1ccc2c(c1)/C(=C1\S/C(=N/c3nnc(C)s3)NC1=O)C(=O)N2Cc1ccc(Cl)cc1,26%
20,CSc1nc(-c2cccs2)c2c(N)[nH]nc2n1,98.9%
